Results filed as inconclusive are left out. Calls of active or inactive are those of the source. Unless noted, calls come from the whole dose curve.
Columns and labels:
[1] = Nuclear factor erythroid 2-related factor 2/antioxidant responsive element (Nrf2/ARE) small molecule agonists: qHTS cell viability counter screen in human keratinocytes (AID 1919968; active = well fitted curve in the direction sought with a large enough effect in the repeat runs; an effect the other way counts as inactive or inconclusive; note: nearly all actives have a fitted effect of over 55% in size)
Outline: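 In human HaCaT keratinocytes stably expressing an ARE-driven luciferase, compound exposure lasted 23 h at 37 C under 5% CO2. Viable cells are quantified with a protease-based fluorogenic reagent (CellTiter-Fluor) read 1 h after addition.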

[2] = target: Gonadotropin-releasing hormone receptor (Homo sapiens) (UniProt P30968); assay: Human gonadotropin-releasing hormone receptor (GnRHR) small molecule agonists, calcium flux assay in GnRHR-HEK293 cells (AID 1920063); note: nearly all actives have a fitted effect of over 35% in size
Outline: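 Intracellular calcium rise is the read-out: engineered human GnRHR HEK293 cells, dye-loaded, are exposed to DMSO-dissolved compounds and fluorescence at Ex/Em 480/540 is tracked for 3 min.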

[3] = target: KiSS-1 receptor (Homo sapiens) (UniProt Q969F8); assay: Human kisspeptin (KISS1R) small molecule agonists, calcium flux assay in KISS1R-HEK293 cells (AID 1920064; active = well fitted curve in the direction sought with a large enough effect in the repeat runs; an effect the other way counts as inactive or inconclusive)
Outline: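 Concentration-response testing used 15 concentrations in triplicate on human KISS1R-expressing HEK293 cells. Calcium-dependent fluorescence (Ex/Em 480/540) was followed kinetically for 3 min after compound transfer.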

[4] = G protein-coupled receptor (GPCR) small molecule agonists, calcium flux assay: HEK293 wild type cell line counter screen (AID 1920065)
Outline: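 Fluorescence intensity signals activation. After overnight (18 h) culture and a 1 h calcium dye load at 37 C, compounds are added by pin tool and the plate read at 480/540 nm for 3 min in 1 s steps.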

[5] = p53 small molecule agonists, cell-based qHTS assay with rat liver microsomes (AID 1963578)
Outline: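 Cells carrying a p53 response element–beta-lactamase reporter were plated and rested 5 h, then dosed with compound in DMSO plus rat liver microsomes and NADPH, each at 0.5 mg/mL final. After 16 h at 37 C, LiveBLAzer substrate was added for 2 h.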

[6] = p53 small molecule agonists, cell-based qHTS assay with human liver microsomes: qHTS cell viability counter screen (AID 1963579); note: nearly all actives have a fitted effect of over 45% in size
Outline: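 Cytotoxicity counter screen: p53RE-bla, 4,000 cells/well; 5 h settle, 37 C/5% CO2; cpd + HLM 0.5 mg/mL + NADPH 0.5 mg/mL (final); 16 h, 37 C; CellTiter-Glo, 30 min RT, luminescence.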

[7] = p53 small molecule agonists, cell-based qHTS assay with rat liver microsomes: qHTS cell viability counter screen (AID 1963580); note: nearly all actives have a fitted effect of over 45% in size
Outline: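 Luminescent ATP readout (CellTiter-Glo, 30 min at room temperature) reports viability of p53RE-bla HCT-116 cells after 16 h at 37 C with test compounds under metabolic activation by rat liver microsomes and NADPH at 0.5 mg/mL final each.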

[8] = p53 small molecule agonists, cell-based qHTS assay (AID 1963582; active = well fitted activation curve with a large enough effect in the signal ratio in the repeat runs, not every such curve was filed as active; the % refers to the signal ratio)
Outline: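 After plating, p53RE-bla cells sat 5 h in the incubator; compounds or DMSO vehicle were pinned in; a 16 h incubation at 37 C followed; FRET substrate was added and, 2 h later at RT, fluorescence was measured.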

[9] = cAMP Responsive Elements (CRE) small molecule agonists, cell-based qHTS assay (AID 1963590)
Outline: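 Compound exposure lasted 3 h at 37 C/5% CO2 in CRE-bla HEK 293T cells grown in assay medium with 10% dialyzed FBS and 25 mM HEPES. Reporter signal came from LiveBLAzer B/G FRET substrate, 2 h, room temperature.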

[10] = target: Beta-2 adrenergic receptor (Homo sapiens) (UniProt P07550); assay: Adrenergic beta2 receptor (ADRB2) small molecule antagonists, cell-based qHTS assay (AID 1963592); note: series mostly up to about 92 µM; nearly all actives have a fitted effect of over 50% in size
Outline: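 Assay format: CHO-ADRB2 cells, 18-20hr seeding at 37C/5% CO2, then compound plus 1nM isoproterenol agonist mix for 0.5hr RT. Homogeneous time-resolved fluorescence cAMP detection after 1hr, expressed as 665/615 nm ratio.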

[11] = target: D(2) dopamine receptor (Homo sapiens) (UniProt P14416); assay: Dopamine D2 receptor (DRD2) small molecule agonists, cell-based qHTS assay (AID 1963594); note: nearly all actives have a fitted effect of over 35% in size
Outline: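 HEK293 cells stably expressing DRD2 were cultured 24 h at 37 C, then given Ro20-1724 (0.1 mM final) and compounds for 10 min at room temperature. NKH477 (200nM) was then added for 30 min. cAMP was read by HTRF.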

[12] = target: D(2) dopamine receptor (Homo sapiens) (UniProt P14416); assay: Dopamine D2 receptor (DRD2) small molecule antagonists, cell-based qHTS assay (AID 1963595; active = well fitted inhibition curve with a large enough effect in the signal ratio in the repeat runs, with a control signal flat; the % refers to the signal ratio)
Outline: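 Antagonist mode in DRD2-HEK293 cells: after compound addition with 0.1 mM Ro20-1724, cells received quinpirole (12 nM) and NKH477 (200 nM) for 30 min at room temperature; HTRF cAMP read after 1 h detection.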

[13] = p53 small molecule agonists, cell-based qHTS assay: qHTS cell viability counter screen (AID 1963581); note: nearly all actives have a fitted effect of over 45% in size
Outline: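 Luminescence from CellTiter-Glo, reflecting ATP content, serves as the cytotoxicity measure; it is taken after the 2 h reporter substrate step in HCT-116 p53RE-bla cells dosed for 16 h at 37 C.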

[14] = target: 5-hydroxytryptamine receptor 2A (Homo sapiens) (UniProt P28223); assay: 5-hydroxytryptamine receptor 2A (HTR2A) small molecule antagonists, cell-based qHTS assay (AID 1963586); note: nearly all actives have a fitted effect of over 45% in size
Outline: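 CHO cells stably expressing human HTR2A were plated for 18 h at 37 C, then loaded with calcium dye for 1 h. Compounds were preincubated 5 min at room temperature before DOI (4 nM solution) was added. Kinetic fluorescence was read for 3 min.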

[15] = target: 5-hydroxytryptamine receptor 2A (Homo sapiens) (UniProt P28223); assay: 5-hydroxytryptamine receptor 2A (HTR2A) small molecule agonists, cell-based qHTS assay (AID 1963587); note: nearly all actives have a fitted effect of over 30% in size
Outline: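 HTR2A-CHO cells, plated 18 h at 37 C/5% CO2, dye-loaded 1 h at 37 C; compounds in DMSO added by pin tool (agonist mode). Intracellular calcium flux read as kinetic fluorescence on FDSS over 2 min at 1 s intervals.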

[16] = target: Muscarinic acetylcholine receptor M1 (Homo sapiens) (UniProt P11229); assay: Cholinergic receptor muscarinic 1 (CHRM1) small molecule antagonists, cell-based qHTS assay (AID 1963588); note: nearly all actives have a fitted effect of over 40% in size
Outline: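 Compounds were tested at 15 concentrations in three independent runs. Dye-loaded CHRM1-CHO cells were exposed 5 min at room temperature before stimulation by acetylcholine added at 50nM. Intracellular calcium was read kinetically on FDSS for 3 min.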

[17] = target: Muscarinic acetylcholine receptor M1 (Homo sapiens) (UniProt P11229); assay: Cholinergic receptor muscarinic 1 (CHRM1) small molecule agonists, cell-based qHTS assay (AID 1963589); note: nearly all actives have a fitted effect of over 35% in size
Outline: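 Fluorescent calcium dye reports M1 activation in stably transfected CHO cells. Compounds, 15 concentrations, added after 1 h dye loading at 37 C; kinetic reading at 1 sec intervals.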

[18] = cAMP Responsive Elements (CRE) small molecule antagonists, cell-based qHTS assay (AID 1963591; active = well fitted inhibition curve with a large enough effect in the signal ratio in the repeat runs, not every such curve was filed as active; the % refers to the signal ratio)
Outline: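 Stimulation used NKH477 at a final 0.25 uM for 3 h in compound-treated CRE-bla HEK293T cells, seeded 18 h beforehand. Reporter activity was measured with LiveBLAzer B/G FRET substrate after 2 h at room temperature.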

[19] = target: Beta-2 adrenergic receptor (Homo sapiens) (UniProt P07550); assay: Adrenergic beta2 receptor (ADRB2) small molecule agonists, cell-based qHTS assay (AID 1963593);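 note: CHO cells stably overexpressing human ADRB2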
Outline: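 CHO cells stably over-expressing ADRB2 were plated overnight at 37C, then dosed with compounds plus a stimulation mix containing 100uM IBMX and 25uM Ro-20-1724 for 0.5hr at room temperature. cAMP was measured by HTRF competition, 1hr.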
% is set by controls: 0 for no effect and ±100 for the full control effect.

Chain of 5-hydroxytryptamine receptor 2A (Homo sapiens) (P28223 whole entry, looked up): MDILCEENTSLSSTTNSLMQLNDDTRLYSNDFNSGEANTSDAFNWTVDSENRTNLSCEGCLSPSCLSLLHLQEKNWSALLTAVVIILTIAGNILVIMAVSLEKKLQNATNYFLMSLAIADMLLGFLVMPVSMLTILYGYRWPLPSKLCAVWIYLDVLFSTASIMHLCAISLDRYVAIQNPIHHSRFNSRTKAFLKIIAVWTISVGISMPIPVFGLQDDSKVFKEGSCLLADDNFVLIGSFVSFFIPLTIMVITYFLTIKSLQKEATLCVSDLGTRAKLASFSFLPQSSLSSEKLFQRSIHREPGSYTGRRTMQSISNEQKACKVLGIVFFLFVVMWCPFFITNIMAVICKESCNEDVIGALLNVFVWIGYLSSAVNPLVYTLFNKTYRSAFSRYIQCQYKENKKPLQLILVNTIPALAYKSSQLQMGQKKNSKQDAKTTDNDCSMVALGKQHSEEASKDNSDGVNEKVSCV
Chain of Gonadotropin-releasing hormone receptor (Homo sapiens) (P30968 whole entry, looked up): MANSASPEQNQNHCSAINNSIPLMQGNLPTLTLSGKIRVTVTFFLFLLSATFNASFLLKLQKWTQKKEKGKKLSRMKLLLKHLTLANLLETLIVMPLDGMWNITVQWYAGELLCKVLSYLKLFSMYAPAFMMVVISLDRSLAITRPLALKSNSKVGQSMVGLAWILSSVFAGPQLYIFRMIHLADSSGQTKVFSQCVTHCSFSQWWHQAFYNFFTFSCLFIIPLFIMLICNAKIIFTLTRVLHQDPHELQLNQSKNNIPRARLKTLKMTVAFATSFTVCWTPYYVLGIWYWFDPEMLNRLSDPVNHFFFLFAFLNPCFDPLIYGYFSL
Chain of Beta-2 adrenergic receptor (Homo sapiens) (P07550 whole entry, looked up): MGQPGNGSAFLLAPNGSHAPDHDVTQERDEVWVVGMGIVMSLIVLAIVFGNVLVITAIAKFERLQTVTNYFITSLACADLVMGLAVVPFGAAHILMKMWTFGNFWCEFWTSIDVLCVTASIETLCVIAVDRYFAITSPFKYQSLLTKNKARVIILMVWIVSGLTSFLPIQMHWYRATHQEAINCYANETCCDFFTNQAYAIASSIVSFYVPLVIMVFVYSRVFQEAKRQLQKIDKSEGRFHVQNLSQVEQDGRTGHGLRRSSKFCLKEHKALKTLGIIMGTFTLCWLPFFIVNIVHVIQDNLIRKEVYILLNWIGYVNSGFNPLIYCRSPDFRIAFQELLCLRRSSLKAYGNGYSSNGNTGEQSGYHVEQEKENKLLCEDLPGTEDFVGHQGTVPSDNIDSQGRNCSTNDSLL
Chain of D(2) dopamine receptor (Homo sapiens) (P14416 whole entry, looked up): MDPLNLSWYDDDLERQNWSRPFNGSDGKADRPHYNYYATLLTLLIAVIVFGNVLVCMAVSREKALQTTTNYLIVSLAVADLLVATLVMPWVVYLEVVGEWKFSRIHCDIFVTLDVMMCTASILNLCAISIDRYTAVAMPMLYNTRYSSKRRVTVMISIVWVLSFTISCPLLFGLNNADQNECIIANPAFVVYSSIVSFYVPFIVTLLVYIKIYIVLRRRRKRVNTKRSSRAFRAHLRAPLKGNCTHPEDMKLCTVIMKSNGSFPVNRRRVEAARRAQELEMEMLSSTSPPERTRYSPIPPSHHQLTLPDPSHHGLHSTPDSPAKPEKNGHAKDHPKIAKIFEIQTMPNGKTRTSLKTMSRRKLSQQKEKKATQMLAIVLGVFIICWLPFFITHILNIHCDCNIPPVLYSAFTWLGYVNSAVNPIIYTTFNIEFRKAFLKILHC
Chain of Muscarinic acetylcholine receptor M1 (Homo sapiens) (P11229 whole entry, looked up): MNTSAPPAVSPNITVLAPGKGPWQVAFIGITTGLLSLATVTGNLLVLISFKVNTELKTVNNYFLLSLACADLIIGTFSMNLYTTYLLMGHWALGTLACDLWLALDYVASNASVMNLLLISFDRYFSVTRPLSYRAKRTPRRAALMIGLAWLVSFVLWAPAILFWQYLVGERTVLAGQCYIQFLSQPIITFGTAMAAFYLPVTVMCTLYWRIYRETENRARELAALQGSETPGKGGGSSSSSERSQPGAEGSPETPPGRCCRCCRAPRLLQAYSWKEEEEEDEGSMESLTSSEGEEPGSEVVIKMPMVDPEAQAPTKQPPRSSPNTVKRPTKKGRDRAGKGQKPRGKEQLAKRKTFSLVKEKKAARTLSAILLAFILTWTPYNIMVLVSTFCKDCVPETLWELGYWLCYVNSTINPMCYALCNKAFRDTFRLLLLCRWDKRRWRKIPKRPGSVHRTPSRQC
Chain of KiSS-1 receptor (Homo sapiens) (Q969F8 whole entry, looked up): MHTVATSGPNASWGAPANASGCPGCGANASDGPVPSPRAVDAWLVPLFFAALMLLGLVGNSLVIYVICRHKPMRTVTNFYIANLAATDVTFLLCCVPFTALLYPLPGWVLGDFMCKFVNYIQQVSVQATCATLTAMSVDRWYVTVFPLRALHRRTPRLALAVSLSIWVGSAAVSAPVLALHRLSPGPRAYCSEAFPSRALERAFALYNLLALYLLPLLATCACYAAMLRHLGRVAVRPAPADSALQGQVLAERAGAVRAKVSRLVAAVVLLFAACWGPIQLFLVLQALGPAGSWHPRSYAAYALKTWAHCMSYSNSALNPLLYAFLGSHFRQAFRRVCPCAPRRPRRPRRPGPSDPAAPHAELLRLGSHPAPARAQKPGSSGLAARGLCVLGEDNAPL

C[C@H](CS)C(=O)N1CCC[C@H]1C(=O)O
inactive: Potency [1] | Potency [2] | Potency [3] | Potency [4] | Potency [5] | Potency [6] | Potency [7] | Potency [8] | Potency [9] | Potency [10] | Potency [11] | Potency [12]

N[C@@H](CCC(=O)N[C@@H](CS)C(=O)NCC(=O)O)C(=O)O
inactive: activity change, negative = cytotoxicity [1] 3.9% [at 19 µM] | activity change [2] 2.39% [at 11.8 µM, hits give high values] | activation [3] 0.132% [at 15.8 µM] | activation [4] -1.3% [at 11.8 µM] | activity change, negative = cytotoxicity [6] -1.1% [at 13.5 µM] | activity change, negative = cytotoxicity [7] 0.778% [at 13.5 µM] | activity change, negative = cytotoxicity [13] 13.7% [at 13.5 µM] | activity, negative = inhibition [14] -1.78% [at 12.7 µM] | activation [15] 2.78% [at 15.9 µM] | activity, negative = inhibition [16] 11.9% [at 12.6 µM] | activation [17] -0.288% [at 15.8 µM] | activity change, negative = inhibition [18] -10.5% [at 18.9 µM] | activity change, negative = inhibition [10] -5.33% [at 19 µM] | activation [19] 20.3% [at 19 µM] | activation [11] -7.59% [at 19 µM]

COC(=O)CCCCCCCC(=O)OC
inactive: Potency [1] | Potency [2] | Potency [3] | Potency [4] | Potency [5] | Potency [7] | Potency [8] | Potency [14] | Potency [15] | Potency [16] | Potency [17] | Potency [9] | Potency [18] | Potency [10] | Potency [19] | Potency [11] | Potency [12]

CC(C)CCCCCCOC(=O)C1CCCCC1C(=O)OCCCCCCC(C)C (stereo not given)
inactive: Potency [1] | Potency [2] | Potency [3] | Potency [4] | Potency [6] | Potency [7] | Potency [13] | Potency [14] | Potency [15] | Potency [16] | Potency [17] | Potency [9] | Potency [18] | Potency [10] | Potency [11] | Potency [12]

COC(OC)(C(=O)c1ccccc1)c1ccccc1
inactive: Potency [1] | Potency [2] | Potency [3] | Potency [4] | Potency [6] | Potency [7] | Potency [13] | Potency [14] | Potency [15] | Potency [16] | Potency [17] | Potency [9] | Potency [18] | Potency [10] | Potency [19] | Potency [11] | Potency [12]

O=C1CC[C@@H](C(=O)O)N1
inactive: Potency [1] | Potency [2] | Potency [3] | Potency [4] | Potency [6] | Potency [7] | Potency [13] | Potency [14] | Potency [15] | Potency [16] | Potency [17] | Potency [9] | Potency [18] | Potency [10] | Potency [19] | Potency [11] | Potency [12]

CCCC1CCOC(C)S1 (stereo not given)
inactive: Potency [1] | Potency [2] | Potency [3] | Potency [4] | Potency [6] | Potency [7] | Potency [13] | Potency [14] | Potency [15] | Potency [16] | Potency [17] | Potency [9] | Potency [18] | Potency [10] | Potency [19] | Potency [11]

Source: PubChem BioAssay (Tox21)
